We go through eight compounds from PubChem BioAssay (NCATS).

Molecules are shown by their SMILES. “And” between values parts separate entries of the source, which are not always exact repeats. Equal entries are not always repeated. Results filed as inconclusive are left out. The source made the active and inactive calls. Unless noted, how the calls were made is not given here.

Experiment [1] can be described thus: qHTS profiling for inhibitors of Plasmodium falciparum (3D7) proliferation (AID 743322).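 Further: infected erythrocytes exposed to compound for 72 h before lysis; 100% = DMSO vehicle wells and 0% = 0.29 µM artemisinin.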 The settings on record: P. falciparum 3D7 proliferation; at 28.7 µM (top of the series). In short, it runs like this:
(§1)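 Erythrocytes infected with P. falciparum (0.3% parasitemia, 2.5% hematocrit) incubated with compounds 72 h at 37 C, 5% CO2. Lysis with saponin/Triton buffer containing SYBR Green I, overnight at room temperature in the dark; DNA fluorescence (485/535 nm) normalised to 0.29 uM artemisinin and DMSO.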
A general note: Quantitative high-throughput screening tests each substance at several concentrations.

Experiment [2] can be described thus: qHTS profiling for inhibitors of Plasmodium falciparum (DD2) proliferation (AID 743323). Conditions: lower = more inhibition; at 28.7 µM (top of the series). The method, boiled down:
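Parasite proliferation measured via DNA-dye fluorescence, as uninfected erythrocytes lack DNA. Cultures at 0.3% parasitemia and 2.5% hematocrit incubated 72 h with compound; signal scaled between vehicle and 0.29 uM artemisinin wells.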

Experiment [3] can be described thus: qHTS profiling for inhibitors of Plasmodium falciparum (HB3) proliferation (AID 743324; active means well fitted curve in the direction sought with a large enough effect; an effect the other way counts as inactive or inconclusive;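 further: 100% = DMSO vehicle wells and 0% = artemisinin-treated control wells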). The settings on record: Plasmodium falciparum HB3 blood-stage proliferation; at 28.7 µM (top of the series). In short, it runs like this:
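P. falciparum HB3 grown in erythrocytes (0.3% parasitemia, 2.5% hematocrit final) with compound for 72 h at 37 C, 5% CO2. Parasite DNA detected by SYBR Green after saponin/triton lysis overnight; normalized to 0.29 uM artemisinin and DMSO.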

The nature of experiment [4]: qHTS profiling of the MIPE4 collection as inhibitors of Plasmodium falciparum (3D7) proliferation (AID 743344).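 Further: scaled between DMSO vehicle wells and 0.29 µM artemisinin as full inhibition.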 The settings on record: P. falciparum 3D7 in erythrocytes, SYBR Green DNA fluorescence, 72 h; at 28.5 µM (top of the series) unless noted. In short, it runs like this: as §1
Experiment [5] can be described thus: qHTS profiling of the MIPE4 collection as inhibitors of Plasmodium falciparum (DD2) proliferation (AID 743345). The settings on record: P. falciparum Dd2 in erythrocytes, SYBR Green DNA, 72 h; at 28.5 µM (top of the series) unless noted. The method, boiled down: as §1
A short description of experiment [6]: qHTS profiling of the MIPE4 collection as inhibitors of Plasmodium falciparum (DD2) proliferation (Rep 2) (AID 743346). The settings on record: P. falciparum Dd2 in erythrocytes, SYBR Green DNA, 72 h; at 28.5 µM (top of the series) unless noted. In short, it runs like this: as §1
Experiment [7] can be described thus: qHTS profiling of the MIPE4 collection as inhibitors of Plasmodium falciparum (HB3) proliferation (AID 743347).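 Further: plate controls were DMSO vehicle wells for no effect and artemisinin wells for full effect.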 Conditions: P. falciparum HB3 in erythrocytes, SYBR Green DNA, 72 h; at 28.5 µM (top of the series) unless noted. The method, boiled down:
as §1

A short description of experiment [8]: High-throughput drug toxicity screening in the BPDCN cell line Gen2.2 (AID 1224824).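 Further: cells exposed to compounds for 48 h before reading.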 The settings on record: Gen2.2 BPDCN cells; at 45.8 µM (top of the series) unless noted. In short, it runs like this:
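Gen2.2 cells (500/well) in phenol red-free RPMI with 10% FBS were exposed to compounds for 48 h at 37 °C, 5% CO2. Viability was read by CellTiter-Glo luminescence and normalized to DMSO (100%) and 9.2 uM bortezomib (0%).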

The nature of experiment [9]: High-throughput drug toxicity screening in the BPDCN cell line Cal-1 (AID 1224825). The settings on record: Cal-1 BPDCN cell viability, qHTS; at 45.8 µM (top of the series) unless noted. In short, it runs like this:
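Exponentially growing Cal-1 cells, 500 per well in phenol red-free RPMI with 10% FBS, were exposed to compounds for 48 h at 37 °C, 5% CO2. Viability was read by CellTiter-Glo luminescence and normalised to DMSO (100%) and 9.2 uM bortezomib (0%).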

Experiment [10] can be described thus: qHTS assay for measurement of the activity of small molecule inhibitors on Zika virus induced Caspase-3 activity in human astrocytoma cells (AID 1224859; active means well fitted curve in the direction sought with a large enough effect; an effect the other way counts as inactive or inconclusive;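 further: plate controls were ZIKV-infected untreated cells for no effect and uninfected cells for full effect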). The method, boiled down:
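Human SNB-19 astrocytoma cells in RPMI 1640 with 10% FBS receive compound one hour ahead of Zika virus at 2 FFU/cell. After 6 h infection, caspase-3/7 activity is detected by Caspase-Glo luminescence.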

A short description of experiment [11]: qHTS Screen of the MIPE 4.0 Collection Against Ewings Sarcoma (RDES) (AID 1259252; active means well fitted curve in the direction sought with a large enough effect; an effect the other way counts as inactive or inconclusive; further: nearly all actives have a fitted effect of over 35% in size; further: potency means the concentration at half of the fitted maximal effect). In short, it runs like this:
(§2)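 Compound titrations go onto adherent log-phase cells 4 h after seeding, incubate 48 h at 37C, then CellTiter-Glo luminescence reports viability relative to DMSO and cell-free controls.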

The nature of experiment [12]: qHTS Screen of the MIPE 4.0 Collection Against Ewings Sarcoma (TC71) (AID 1259253; active means well fitted curve in the direction sought with a large enough effect; an effect the other way counts as inactive or inconclusive; further: nearly all actives have a fitted effect of over 40% in size; further: potency means the concentration at half of the fitted maximal effect). In short, it runs like this:
as §2

Experiment [13] in a line: qHTS Screen of the MIPE 4.0 Collection Against Ewings Sarcoma (EW8) (AID 1259255; active means well fitted curve in the direction sought with a large enough effect; an effect the other way counts as inactive or inconclusive; further: nearly all actives have a fitted effect of over 35% in size; further: potency means the concentration at half of the fitted maximal effect;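 on viability: 100% = DMSO-treated cells and 0% = medium-only wells without cells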). In short, it runs like this: as §2
Experiment [14] is described as follows: qHTS assay for measurement of the activity of small molecule inhibitors on Zika virus induced Caspase-3 activity in human iPSC derived neural progenitor cells (hNPCs) (AID 1224857; active means well fitted curve in the direction sought with a large enough effect; an effect the other way counts as inactive or inconclusive; further: % of control where 0% means no effect; nearly all actives have a fitted effect of over 65% in size). In short, it runs like this: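 Pretreat hNPCs with compound 1 h; infect ZIKV 2 FFU/cell; 6 h 37 C, 5% CO2; Caspase-Glo 3/7, 30 min RT; luminescence; normalize to no-virus and virus-only wells.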

The nature of experiment [15]: qHTS assay for small molecule agonists of the antioxidant response element (ARE) signaling pathway measured by Nrf2-dependant transcriptional activity - cell viability counter screen (AID 720653; active means well fitted curve in the direction sought with a large enough effect in the repeat runs; an effect the other way counts as inactive or inconclusive; further: on the % scale 0 is the no-effect control and ±100 the full control effect). Conditions: ARE-bla HepG2 viability, CellTiter-Glo ATP luminescence, 16 h; max response: stronger effect = lower value. In short, it runs like this:
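ARE-bla HepG2 cells (2,000/well) rested 5 hrs at 37C/5% CO2, then exposed to compounds in DMSO for 16 hrs. Viability was read in the same wells as intracellular ATP by luminescence, 30 min at room temperature after reagent addition.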

Experiment [16] has as its target T1, Hexokinase-4 (Homo sapiens) + Glucokinase regulatory protein (Homo sapiens) (UniProt P35557+Q14397). Briefly: qHTS assay for inhibitors of recombinant human GCK-GKRP interaction: Diaphorase-coupled assay (AID 743205; active means well fitted curve in the direction sought with a large enough effect; an effect the other way counts as inactive or inconclusive). The method, boiled down:
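GST-GCK (10 nM) with FLAG-GKRP (10 nM), 5 mM glucose and 0.4 mM ATP in pH 7.6 Hepes; compounds preincubated 20 min with substrate. G6PDH/diaphorase coupling converts resazurin to resorufin, read kinetically (ex 525/em 590 nm) for 30 min.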

Experiment [17] deals with T1, Hexokinase-4 (Homo sapiens) + Glucokinase regulatory protein (Homo sapiens). Briefly: qHTS assay for inhibitors of recombinant human GCK-GKRP interaction: ADP-Glo assay (AID 743206; active means well fitted curve in the direction sought with a large enough effect; an effect the other way counts as inactive or inconclusive;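 further: plate controls were DMSO plus enzyme for no effect and no enzyme for full effect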). In short, it runs like this:
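GST-GCK and FLAG-GKRP (15 nM each in the dispensed mix, with 2 uM S6P) react with 0.4 mM ATP and 5 mM glucose (final) in Hepes pH 7.6 for 60 min at room temperature. ADP is measured by ADP-Glo luminescence.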

For experiment [18] the target is unchanged. The experiment in a line: qHTS assay for inhibitors of recombinant human GCK-GKRP interaction: HTRF assay (AID 743207; active means well fitted curve in the direction sought with a large enough effect; an effect the other way counts as inactive or inconclusive;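 further: 0% = DMSO with GCK present and -100% = DMSO wells lacking GCK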). In short, it runs like this:
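GST-GCK and FLAG-GKRP (5 nM each) were combined with 2 uM S6P in pH 7.1 Hepes/MgCl2/KCl/DTT buffer, then compound and anti-FLAG XL665/anti-GST K antibodies were added. After 60 min at room temperature, HTRF 665/615 nm emission was read.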

Experiment [19] in a line: qHTS Assay for Identifying Gametocytocidal Compounds (AID 743244; active means well fitted curve in the direction sought with a large enough effect; an effect the other way counts as inactive or inconclusive;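 further: on the % scale 0 is the no-effect control and ±100 the full control effect; actives lower the fluorescent signal which means gametocytes are killed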). The settings on record: P. falciparum 3D7 stage III-V gametocytes, alamarBlue, 72 h; max response: stronger effect = lower value. The method, boiled down: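 Compounds are pinned into medium, gametocytes (stage III–V, 3D7, 20,000 cells/well) added, and plates held 72 h at 37 °C in 5% CO2. AlamarBlue follows for 24 h before fluorescence reading.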

A short description of experiment [20]: qHTS assay for cell viability of the p53RE-bla HCT-116 cell line (AID 743292; active means well fitted curve in the direction sought with a large enough effect; an effect the other way counts as inactive or inconclusive; further: on the % scale 0 is the no-effect control and ±100 the full control effect; nearly all actives have a fitted effect of over 55% in size). In short, it runs like this:
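Intracellular ATP of p53RE-bla HCT-116 cells measured by luciferase luminescence following 16 h compound incubation at 37 C; DMSO-only wells served as vehicle controls.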

T1 sequence (P35557 whole entry, looked up): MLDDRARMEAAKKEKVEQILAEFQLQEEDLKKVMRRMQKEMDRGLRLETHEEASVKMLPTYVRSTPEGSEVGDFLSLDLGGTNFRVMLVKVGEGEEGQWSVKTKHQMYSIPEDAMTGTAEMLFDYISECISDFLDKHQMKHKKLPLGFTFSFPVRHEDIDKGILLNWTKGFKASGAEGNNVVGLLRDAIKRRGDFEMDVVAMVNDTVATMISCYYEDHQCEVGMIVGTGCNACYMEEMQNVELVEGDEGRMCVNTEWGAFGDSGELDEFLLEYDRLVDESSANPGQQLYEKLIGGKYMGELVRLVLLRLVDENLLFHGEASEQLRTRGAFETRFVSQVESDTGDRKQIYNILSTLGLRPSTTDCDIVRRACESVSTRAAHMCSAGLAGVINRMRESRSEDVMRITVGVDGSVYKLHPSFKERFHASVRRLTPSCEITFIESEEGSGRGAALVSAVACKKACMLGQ
T1 sequence (Q14397 whole entry, looked up): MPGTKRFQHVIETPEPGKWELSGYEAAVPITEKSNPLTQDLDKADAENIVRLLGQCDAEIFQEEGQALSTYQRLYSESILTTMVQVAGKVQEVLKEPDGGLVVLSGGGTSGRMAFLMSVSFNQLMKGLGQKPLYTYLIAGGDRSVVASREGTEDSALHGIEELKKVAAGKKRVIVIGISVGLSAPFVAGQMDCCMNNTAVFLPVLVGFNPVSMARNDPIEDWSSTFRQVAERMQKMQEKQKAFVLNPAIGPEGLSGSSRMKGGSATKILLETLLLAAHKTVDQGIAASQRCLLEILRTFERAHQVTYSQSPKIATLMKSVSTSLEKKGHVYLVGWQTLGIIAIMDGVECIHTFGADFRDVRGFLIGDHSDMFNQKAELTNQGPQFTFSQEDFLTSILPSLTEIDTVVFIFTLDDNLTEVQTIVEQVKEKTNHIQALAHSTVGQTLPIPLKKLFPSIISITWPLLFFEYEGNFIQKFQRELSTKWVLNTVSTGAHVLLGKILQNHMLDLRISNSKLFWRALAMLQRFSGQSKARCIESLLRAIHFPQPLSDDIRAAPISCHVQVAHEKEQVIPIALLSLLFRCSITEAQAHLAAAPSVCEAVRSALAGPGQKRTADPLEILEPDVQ

For `C[C@@H]1CCN(C(=O)CC#N)C[C@H]1N(C)c1ncnc2[nH]ccc12`, in experiment [1], the remaining parasite growth % (stronger effect = lower value) is 89.8%. For the same compound, the activity, percent of control in experiment [2] was 90.1%. The compound also had a remaining proliferation (% of control), lower = more inhibition in experiment [3] of 56.2%. This compound also yielded a parasite growth, % of DMSO control in experiment [4] of 72.5%. For the same compound, in [5], the parasite growth remaining, % of DMSO control (lower = more inhibition) was determined as 96.3%. The parasite growth, % of control (lower = inhibition) in [6] was found to be 93.5%. For the same compound, in [7], the growth, % of control stood at 74.7%. In addition, the cell viability, % of control (lower = more cytotoxic) in experiment [8] amounted to 52.4%. Further, in experiment [9], the viability (% of control) was 110%. Further, the Potency result in experiment [10], in [11], in experiment [12] and in [13] was “inactive” in each case.

For the compound `Cc1cnc(C(=O)O)c[n+]1[O-]`, in experiment [4], the parasite growth, % of DMSO control is 97%. Also, in experiment [6], the parasite growth, % of control (lower = inhibition) was determined as 108%. For the same compound, the growth, % of control in experiment [7] amounted to 66.8%. In addition, the cell viability, % of control (lower = more cytotoxic) in [8] worked out at 174%. In experiment [9], the viability (% of control) was determined as 105%. The Potency entry in experiment [14] and in experiment [13] was “inactive” each time.

Turning to `CC(C)C(=O)Oc1ccc(CO)cc1[C@H](CCN(C(C)C)C(C)C)c1ccccc1`, the parasite growth, % of DMSO control in [4] stood at 37.9%. The parasite growth remaining, % of DMSO control (lower = more inhibition) in experiment [5] was 40.7%. Besides, the parasite growth, % of control (lower = inhibition) in experiment [6] was 20.1%. This compound displayed a growth, % of control in experiment [7] of 45.5%. The cell viability, % of control (lower = more cytotoxic) in [8] is 126%. For the same compound, the viability (% of control) in experiment [9] was 102%. In addition, the Potency result in [10], in [11], in experiment [12] and in [13] was “inactive” throughout.

As to `O=c1cc(-c2ccc(O)cc2)oc2cc(O)cc(O)c12`, the max response in [15] was -5.98% (inactive) and -9.88% (inactive); in experiment [19] it was 0.431% (inactive). Also, the outcome in [16], in experiment [17] and in experiment [18] was inactive. Also, the Potency entry in experiment [20] and in [10] was “inactive” throughout. Moreover, the parasite growth, % of DMSO control in experiment [4] worked out at 7.22%. Further, in experiment [6], the parasite growth, % of control (lower = inhibition) worked out at 6.57%. Further, in experiment [7], the growth, % of control was 3.14%. For the same compound, the cell viability, % of control (lower = more cytotoxic) in experiment [8] amounted to 8.72%. Further, the viability (% of control) in experiment [9] is 4.48%. Further, the Potency was 18.7 µM (active) in experiment [11], 20.9 µM (active) in [12] and 23.5 µM (active) in experiment [13].

In the case of `COc1cc(NC(=O)c2ccc(-c3ccc(Cl)cc3)o2)cc(OC)c1`, the parasite growth, % of control (lower = inhibition) in experiment [6] was 99.4%. Besides, the growth, % of control in [7] came out at 94.4%. Further, in [8], the cell viability, % of control (lower = more cytotoxic) came out at 9.04%. Also, the viability (% of control) in experiment [9] stood at 6.59%. Besides, the Potency entry in experiment [14] is “inactive”.

In experiment [1], `CCOC(CN1C(=O)[C@](CC(=O)Nc2ccc(C)cc2)(NC(=O)Nc2ccc(C)cc2)c2ccccc21)OCC` returned a remaining parasite growth % (stronger effect = lower value) of 4.05%. In experiment [2], the activity, percent of control is 23.7%. The compound further returned a remaining proliferation (% of control), lower = more inhibition in experiment [3] of 10.1%. In [4], this compound had a parasite growth, % of DMSO control of 14%. The compound also had a parasite growth remaining, % of DMSO control (lower = more inhibition) in experiment [5] of 38.2%. In addition, in experiment [7], the growth, % of control worked out at 15.7%. In experiment [8], the cell viability, % of control (lower = more cytotoxic) is 45.2%. In addition, the viability (% of control) in [9] was determined as 46.4%. Also, the Potency entry in experiment [14] is “inactive”.

As for `CNC(=O)c1ccc2cc(C3(O)CCn4cncc43)ccc2c1` (stereo unspecified), the parasite growth, % of DMSO control in experiment [4] amounted to 84.5%. Also, in [5], the parasite growth remaining, % of DMSO control (lower = more inhibition) was found to be 86.6%. The compound also had a growth, % of control in experiment [7] of 55%. Also, the cell viability, % of control (lower = more cytotoxic) in experiment [8] worked out at 82.2%. Besides, in [9], the viability (% of control) stood at 94.8%. Moreover, the Potency entry in [14] and in [13] was “inactive” in each case.

As to `O=C(CCc1ccc(O)cc1)c1c(O)cc(O)cc1O[C@@H]1O[C@H](CO)[C@H](O)[C@H](O)[C@H]1O`, the parasite growth, % of DMSO control in [4] is 272%. The same compound displayed a parasite growth remaining, % of DMSO control (lower = more inhibition) in experiment [5] of 79.6%. Moreover, the parasite growth, % of control (lower = inhibition) in [6] stood at 57.9%. This compound had a growth, % of control in experiment [7] of 54%. For the same compound, in experiment [8], the cell viability, % of control (lower = more cytotoxic) is 238%. For the same compound, in [9], the viability (% of control) was 107%. Also, the Potency entry in experiment [10], in [11], in [12] and in [13] was “inactive” throughout.
